Source: PubChem BioAssay (Tox21)
Results filed as inconclusive are left out. Activity calls are given as the source filed them. Unless noted, calls follow the shape of the full dose curve.

What was measured:
[1] = Nuclear factor erythroid 2-related factor 2/antioxidant responsive element (Nrf2/ARE) small molecule agonists: qHTS cell viability counter screen in human keratinocytes (AID 1919968; active = well fitted curve in the direction sought with a large enough effect in the repeat runs; an effect the other way counts as inactive or inconclusive; also: nearly all actives have a fitted effect of over 55% in size)
Method in brief: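 In human HaCaT keratinocytes stably expressing an ARE-driven luciferase, compound exposure lasted 23 h at 37 C under 5% CO2. Viable cells are quantified with a protease-based fluorogenic reagent (CellTiter-Fluor) read 1 h after addition.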

[2] = Nuclear factor erythroid 2-related factor 2/antioxidant responsive element (Nrf2/ARE) small molecule agonists: luciferase reporter gene qHTS assay in human keratinocytes (AID 1919969); also: nearly all actives have a fitted effect of over 35% in size; also: potency is read from the fitted curve at half-maximal effect
[3] = target: Gonadotropin-releasing hormone receptor (Homo sapiens) (UniProt P30968); experiment: Human gonadotropin-releasing hormone receptor (GnRHR) small molecule agonists, calcium flux assay in GnRHR-HEK293 cells (AID 1920063); also: nearly all actives have a fitted effect of over 35% in size; also: potency is read from the fitted curve at half-maximal effect
Gonadotropin-releasing hormone receptor (Homo sapiens), sequence (P30968 whole entry, looked up): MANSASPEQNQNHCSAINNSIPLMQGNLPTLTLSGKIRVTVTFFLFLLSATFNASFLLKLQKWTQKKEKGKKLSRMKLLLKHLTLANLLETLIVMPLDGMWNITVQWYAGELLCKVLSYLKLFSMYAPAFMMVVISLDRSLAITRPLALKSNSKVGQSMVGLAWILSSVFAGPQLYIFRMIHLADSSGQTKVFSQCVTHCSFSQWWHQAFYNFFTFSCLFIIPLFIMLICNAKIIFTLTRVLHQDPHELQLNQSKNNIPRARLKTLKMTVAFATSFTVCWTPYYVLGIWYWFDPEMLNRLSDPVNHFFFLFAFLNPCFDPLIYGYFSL
Method in brief: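 Intracellular calcium rise is the read-out: engineered human GnRHR HEK293 cells, dye-loaded, are exposed to DMSO-dissolved compounds and fluorescence at Ex/Em 480/540 is tracked for 3 min.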

[4] = target: KiSS-1 receptor (Homo sapiens) (UniProt Q969F8); experiment: Human kisspeptin (KISS1R) small molecule agonists, calcium flux assay in KISS1R-HEK293 cells (AID 1920064; active = well fitted curve in the direction sought with a large enough effect in the repeat runs; an effect the other way counts as inactive or inconclusive)
KiSS-1 receptor (Homo sapiens), sequence (Q969F8 whole entry, looked up): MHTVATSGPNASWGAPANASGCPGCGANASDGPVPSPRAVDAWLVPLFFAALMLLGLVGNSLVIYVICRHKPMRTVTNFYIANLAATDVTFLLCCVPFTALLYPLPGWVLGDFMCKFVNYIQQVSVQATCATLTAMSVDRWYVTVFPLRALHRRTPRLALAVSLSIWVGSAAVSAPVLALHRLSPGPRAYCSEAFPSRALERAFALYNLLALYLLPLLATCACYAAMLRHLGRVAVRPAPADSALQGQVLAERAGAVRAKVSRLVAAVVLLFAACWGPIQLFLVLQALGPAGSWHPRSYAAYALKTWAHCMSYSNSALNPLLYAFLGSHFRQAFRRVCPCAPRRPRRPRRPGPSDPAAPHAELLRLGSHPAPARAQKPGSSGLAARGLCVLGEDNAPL
Method in brief: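 Concentration-response testing used 15 concentrations in triplicate on human KISS1R-expressing HEK293 cells. Calcium-dependent fluorescence (Ex/Em 480/540) was followed kinetically for 3 min after compound transfer.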

[5] = G protein-coupled receptor (GPCR) small molecule agonists, calcium flux assay: HEK293 wild type cell line counter screen (AID 1920065)
Method in brief: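 Fluorescence intensity signals activation. After overnight (18 h) culture and a 1 h calcium dye load at 37 C, compounds are added by pin tool and the plate read at 480/540 nm for 3 min in 1 s steps.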

[6] = p53 small molecule agonists, cell-based qHTS assay with rat liver microsomes (AID 1963578)
Method in brief: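 Read-out is beta-lactamase reporter fluorescence (LiveBLAzer, 2 h, room temperature, dark) in p53RE-bla cells treated 16 h at 37 C with compound, rat liver microsomes and NADPH, both 0.5 mg/mL final.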

[7] = p53 small molecule agonists, cell-based qHTS assay with human liver microsomes: qHTS cell viability counter screen (AID 1963579); also: nearly all actives have a fitted effect of over 45% in size
Method in brief: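 Cells carrying the p53 response-element beta-lactamase reporter are treated for 16 h at 37 C with test compounds in the presence of human liver microsomes and NADPH (both 0.5 mg/mL final); ATP-based CellTiter-Glo luminescence then reports viability.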

[8] = p53 small molecule agonists, cell-based qHTS assay with rat liver microsomes: qHTS cell viability counter screen (AID 1963580); also: nearly all actives have a fitted effect of over 45% in size
Method in brief: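 Luminescent ATP readout (CellTiter-Glo, 30 min at room temperature) reports viability of p53RE-bla HCT-116 cells after 16 h at 37 C with test compounds under metabolic activation by rat liver microsomes and NADPH at 0.5 mg/mL final each.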

[9] = p53 small molecule agonists, cell-based qHTS assay: qHTS cell viability counter screen (AID 1963581); also: nearly all actives have a fitted effect of over 45% in size
Method in brief: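 Luminescence from CellTiter-Glo, reflecting ATP content, serves as the cytotoxicity measure; it is taken after the 2 h reporter substrate step in HCT-116 p53RE-bla cells dosed for 16 h at 37 C.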

[10] = p53 small molecule agonists, cell-based qHTS assay (AID 1963582; active = well fitted activation curve with a large enough effect in the signal ratio in the repeat runs, not every such curve was filed as active; the % refers to the signal ratio)
Method in brief: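 After plating, p53RE-bla cells sat 5 h in the incubator; compounds or DMSO vehicle were pinned in; a 16 h incubation at 37 C followed; FRET substrate was added and, 2 h later at RT, fluorescence was measured.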

[11] = target: 5-hydroxytryptamine receptor 2A (Homo sapiens) (UniProt P28223); experiment: 5-hydroxytryptamine receptor 2A (HTR2A) small molecule antagonists, cell-based qHTS assay (AID 1963586); also: nearly all actives have a fitted effect of over 45% in size
5-hydroxytryptamine receptor 2A (Homo sapiens), sequence (P28223 whole entry, looked up): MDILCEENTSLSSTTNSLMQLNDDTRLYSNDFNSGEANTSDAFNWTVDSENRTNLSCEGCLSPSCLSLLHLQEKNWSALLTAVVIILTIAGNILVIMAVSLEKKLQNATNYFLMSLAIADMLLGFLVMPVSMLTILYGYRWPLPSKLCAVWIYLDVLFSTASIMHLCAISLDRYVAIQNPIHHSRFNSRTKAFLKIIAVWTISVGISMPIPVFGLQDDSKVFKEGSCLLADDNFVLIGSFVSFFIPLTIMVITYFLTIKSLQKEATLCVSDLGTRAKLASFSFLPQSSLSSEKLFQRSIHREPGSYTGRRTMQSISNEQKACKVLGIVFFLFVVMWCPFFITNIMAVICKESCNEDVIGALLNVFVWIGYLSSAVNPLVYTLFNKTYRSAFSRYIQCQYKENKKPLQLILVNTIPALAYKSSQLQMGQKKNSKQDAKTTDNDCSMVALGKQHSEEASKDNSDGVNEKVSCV
Method in brief: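 CHO cells stably expressing human HTR2A were plated for 18 h at 37 C, then loaded with calcium dye for 1 h. Compounds were preincubated 5 min at room temperature before DOI (4 nM solution) was added. Kinetic fluorescence was read for 3 min.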

[12] = target: 5-hydroxytryptamine receptor 2A (Homo sapiens) (UniProt P28223); experiment: 5-hydroxytryptamine receptor 2A (HTR2A) small molecule agonists, cell-based qHTS assay (AID 1963587); also: nearly all actives have a fitted effect of over 30% in size
Method in brief: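 HTR2A-CHO cells, plated 18 h at 37 C/5% CO2, dye-loaded 1 h at 37 C; compounds in DMSO added by pin tool (agonist mode). Intracellular calcium flux read as kinetic fluorescence on FDSS over 2 min at 1 s intervals.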

[13] = target: Muscarinic acetylcholine receptor M1 (Homo sapiens) (UniProt P11229); experiment: Cholinergic receptor muscarinic 1 (CHRM1) small molecule antagonists, cell-based qHTS assay (AID 1963588); also: nearly all actives have a fitted effect of over 40% in size
Muscarinic acetylcholine receptor M1 (Homo sapiens), sequence (P11229 whole entry, looked up): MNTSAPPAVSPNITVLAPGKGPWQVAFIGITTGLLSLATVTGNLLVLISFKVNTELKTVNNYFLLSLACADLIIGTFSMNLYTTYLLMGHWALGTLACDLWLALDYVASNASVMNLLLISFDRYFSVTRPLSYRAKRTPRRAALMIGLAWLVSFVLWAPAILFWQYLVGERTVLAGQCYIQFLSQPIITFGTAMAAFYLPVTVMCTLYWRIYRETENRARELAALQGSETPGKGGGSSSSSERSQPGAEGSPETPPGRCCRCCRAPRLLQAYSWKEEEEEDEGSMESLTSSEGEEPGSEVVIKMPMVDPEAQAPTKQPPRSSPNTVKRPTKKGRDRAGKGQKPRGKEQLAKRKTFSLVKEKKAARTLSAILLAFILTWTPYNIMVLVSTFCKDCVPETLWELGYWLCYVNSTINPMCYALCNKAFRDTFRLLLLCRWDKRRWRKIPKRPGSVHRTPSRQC
Method in brief: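 Compounds were tested at 15 concentrations in three independent runs. Dye-loaded CHRM1-CHO cells were exposed 5 min at room temperature before stimulation by acetylcholine added at 50nM. Intracellular calcium was read kinetically on FDSS for 3 min.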

[14] = target: Muscarinic acetylcholine receptor M1 (Homo sapiens) (UniProt P11229); experiment: Cholinergic receptor muscarinic 1 (CHRM1) small molecule agonists, cell-based qHTS assay (AID 1963589); also: nearly all actives have a fitted effect of over 35% in size; also: potency is read from the fitted curve at half-maximal effect
Method in brief: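 Fluorescent calcium dye reports M1 activation in stably transfected CHO cells. Compounds, 15 concentrations, added after 1 h dye loading at 37 C; kinetic reading at 1 sec intervals.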

[15] = cAMP Responsive Elements (CRE) small molecule agonists, cell-based qHTS assay (AID 1963590)
Method in brief: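 Compound exposure lasted 3 h at 37 C/5% CO2 in CRE-bla HEK 293T cells grown in assay medium with 10% dialyzed FBS and 25 mM HEPES. Reporter signal came from LiveBLAzer B/G FRET substrate, 2 h, room temperature.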

[16] = cAMP Responsive Elements (CRE) small molecule antagonists, cell-based qHTS assay (AID 1963591; active = well fitted inhibition curve with a large enough effect in the signal ratio in the repeat runs, not every such curve was filed as active; the % refers to the signal ratio)
Method in brief: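 Stimulation used NKH477 at a final 0.25 uM for 3 h in compound-treated CRE-bla HEK293T cells, seeded 18 h beforehand. Reporter activity was measured with LiveBLAzer B/G FRET substrate after 2 h at room temperature.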

[17] = target: Beta-2 adrenergic receptor (Homo sapiens) (UniProt P07550); experiment: Adrenergic beta2 receptor (ADRB2) small molecule antagonists, cell-based qHTS assay (AID 1963592); also: series mostly up to about 92 µM; nearly all actives have a fitted effect of over 50% in size
Beta-2 adrenergic receptor (Homo sapiens), sequence (P07550 whole entry, looked up): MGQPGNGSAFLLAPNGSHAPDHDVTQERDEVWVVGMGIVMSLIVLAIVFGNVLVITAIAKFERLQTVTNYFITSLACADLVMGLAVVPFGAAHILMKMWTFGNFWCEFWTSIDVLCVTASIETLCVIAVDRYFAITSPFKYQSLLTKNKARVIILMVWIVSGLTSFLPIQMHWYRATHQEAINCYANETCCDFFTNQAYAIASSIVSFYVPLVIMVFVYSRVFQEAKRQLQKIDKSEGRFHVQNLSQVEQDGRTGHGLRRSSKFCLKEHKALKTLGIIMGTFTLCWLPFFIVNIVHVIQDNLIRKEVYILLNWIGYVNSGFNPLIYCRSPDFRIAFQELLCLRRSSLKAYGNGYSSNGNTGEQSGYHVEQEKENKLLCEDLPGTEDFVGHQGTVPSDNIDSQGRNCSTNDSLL
Method in brief: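 Assay format: CHO-ADRB2 cells, 18-20hr seeding at 37C/5% CO2, then compound plus 1nM isoproterenol agonist mix for 0.5hr RT. Homogeneous time-resolved fluorescence cAMP detection after 1hr, expressed as 665/615 nm ratio.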

[18] = target: D(2) dopamine receptor (Homo sapiens) (UniProt P14416); experiment: Dopamine D2 receptor (DRD2) small molecule agonists, cell-based qHTS assay (AID 1963594); also: nearly all actives have a fitted effect of over 35% in size
D(2) dopamine receptor (Homo sapiens), sequence (P14416 whole entry, looked up): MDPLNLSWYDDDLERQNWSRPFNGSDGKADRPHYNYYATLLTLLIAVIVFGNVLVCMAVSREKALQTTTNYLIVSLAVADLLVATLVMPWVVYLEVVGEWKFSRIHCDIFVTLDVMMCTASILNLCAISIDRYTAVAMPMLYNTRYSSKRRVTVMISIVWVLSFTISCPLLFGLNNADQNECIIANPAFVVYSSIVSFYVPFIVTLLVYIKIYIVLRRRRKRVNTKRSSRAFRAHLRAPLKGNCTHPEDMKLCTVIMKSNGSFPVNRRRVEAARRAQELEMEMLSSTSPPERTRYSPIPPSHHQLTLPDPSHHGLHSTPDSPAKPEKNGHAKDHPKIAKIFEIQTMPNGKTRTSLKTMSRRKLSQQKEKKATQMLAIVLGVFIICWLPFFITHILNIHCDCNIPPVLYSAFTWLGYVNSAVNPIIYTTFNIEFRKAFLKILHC
Method in brief: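 HEK293 cells stably expressing DRD2 were cultured 24 h at 37 C, then given Ro20-1724 (0.1 mM final) and compounds for 10 min at room temperature. NKH477 (200nM) was then added for 30 min. cAMP was read by HTRF.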

[19] = target: D(2) dopamine receptor (Homo sapiens) (UniProt P14416); experiment: Dopamine D2 receptor (DRD2) small molecule antagonists, cell-based qHTS assay (AID 1963595; active = well fitted inhibition curve with a large enough effect in the signal ratio in the repeat runs, with a control signal flat; the % refers to the signal ratio)
Method in brief: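 In this cell-based antagonist screen, compounds act for 10 min at room temperature before a 30 min challenge with 12 nM quinpirole and 200 nM NKH477. cAMP is quantified by HTRF competition in DRD2-HEK293 cells containing 0.1 mM Ro20-1724.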

Measured: Potency

COc1cccc(O)c1O
active: [2] 28400 nM
inactive: [1] | [3] | [4] | [5] | [6] | [7] | [8] | [9] | [10] | [11] | [12] | [13] | [14] | [15]

CC(C)=CC1CC(C)CCO1 (stereo not given)
inactive: [1] | [2] | [3] | [4] | [5] | [6] | [7] | [8] | [9] | [10] | [11] | [12] | [13] | [15] | [16] | [17] | [18] | [19]

CC(O)CN(CCCN(C)C)CCCN(C)C (stereo not given)
inactive: [1] | [2] | [3] | [4] | [5] | [6] | [7] | [8] | [9] | [10] | [11] | [12] | [14] | [15] | [16] | [17] | [18] | [19]

CCC(C)(CCCC(C)C)OC(C)=O (stereo not given)
inactive: [1] | [2] | [3] | [4] | [5] | [6] | [7] | [8] | [9] | [10] | [11] | [12] | [13] | [14] | [15] | [16] | [17] | [18] | [19]

O=C(O)c1ccccc1Cl
inactive: [1] | [2] | [3] | [4] | [5] | [6] | [7] | [8] | [9] | [10] | [11] | [12] | [13] | [14] | [15] | [17] | [18] | [19]

O=C(CCOCCOCCOCCOCCC(=O)Nc1c(I)cc(I)c(C(=O)O)c1I)Nc1c(I)cc(I)c(C(=O)O)c1I
inactive: [1] | [2] | [3] | [4] | [5] | [6] | [7] | [8] | [9] | [10] | [12] | [13] | [14] | [15] | [16] | [17] | [18] | [19]

COc1ccc2c(c1)c(CC(=O)OCC(=O)O)c(C)n2C(=O)c1ccc(Cl)cc1
inactive: [1] | [2] | [3] | [4] | [5] | [6] | [7] | [8] | [9] | [17] | [18] | [19]

C=CC(=O)OCC[N+](C)(C)C
inactive: [1] | [2] | [4] | [5] | [6] | [7] | [8] | [9] | [11] | [12] | [15] | [16] | [17] | [18] | [19]
active: [3] 438 nM | [14] 43.8 nM
